# Assay results published in the supplement of paper PMC3545927.
# The other results are listed elsewhere or left out. The true hit rate is not given.
# Target: furin, P09958
# Test: furin cleavage Z-score vs untreated control; higher = more cleavage, active = 3.5 or more, inactive = 1 or less, 8 variable residues between constant flanks
# Summary of the method: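 Furin cleavage was scored on 8-mer peptides joined to a cDNA oligonucleotide and bound to magnetic beads at the N-terminus. Digestion with purified furin (1:10 enzyme:substrate, 0.01 ml, 50 mM HEPES pH 7.5, CaCl2, NaCl) lasted 7.5, 15 or 30 min. Freed DNA was tagged with adapters by PCR, sequenced and counted; the cleavage Z-score is the lowess-adjusted log count versus furin-free reactions, scaled by median absolute deviation.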
# Chain of furin, P09958 (P09958 whole entry): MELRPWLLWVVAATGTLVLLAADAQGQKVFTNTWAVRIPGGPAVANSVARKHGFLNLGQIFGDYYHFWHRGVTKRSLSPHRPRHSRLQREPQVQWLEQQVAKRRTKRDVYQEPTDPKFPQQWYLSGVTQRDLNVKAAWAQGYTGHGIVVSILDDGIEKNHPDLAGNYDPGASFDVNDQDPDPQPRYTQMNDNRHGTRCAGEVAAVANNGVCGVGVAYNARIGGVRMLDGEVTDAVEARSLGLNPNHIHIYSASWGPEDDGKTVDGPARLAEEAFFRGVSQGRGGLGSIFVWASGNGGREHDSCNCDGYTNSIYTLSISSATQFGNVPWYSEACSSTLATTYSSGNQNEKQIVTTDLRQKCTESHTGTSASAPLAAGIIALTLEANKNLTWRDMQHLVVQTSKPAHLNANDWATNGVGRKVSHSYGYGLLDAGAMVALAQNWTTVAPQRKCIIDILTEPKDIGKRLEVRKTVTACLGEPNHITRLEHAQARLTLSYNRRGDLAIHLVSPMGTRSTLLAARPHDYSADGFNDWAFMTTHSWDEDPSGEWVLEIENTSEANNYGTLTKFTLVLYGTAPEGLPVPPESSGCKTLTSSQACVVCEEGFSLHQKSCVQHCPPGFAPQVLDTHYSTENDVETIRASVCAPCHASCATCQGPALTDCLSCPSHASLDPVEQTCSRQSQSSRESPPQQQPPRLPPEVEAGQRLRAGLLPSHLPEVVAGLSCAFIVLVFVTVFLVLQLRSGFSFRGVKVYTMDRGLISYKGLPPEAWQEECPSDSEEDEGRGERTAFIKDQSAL
Sequence,furin cleavage Z-score (7.5 min),furin cleavage Z-score (15 min),furin cleavage Z-score (30 min)
CAMMLLISQAAGNASASA [HC529],-0.436 (inactive),-0.997 (inactive),1.3
CADKMEECSQAGNASASA [HC1814],-0.565 (inactive),0.769 (inactive),-0.546 (inactive)
CARYNRPPREAGNASASA [FS-378],9.4 (active),8.69 (active),7.85 (active)
CAYHGRIPREAGNASASA [FS-1619],4.85 (active),5.6 (active),4.92 (active)
CARDGRYTPCAGNASASA [FS-2903],0.99 (inactive),-0.489 (inactive),-0.0469 (inactive)
CAEHNRTPREAGNASASA [FS-20],6.46 (active),6.63 (active),5.97 (active)
CAGYELQGREAGNASASA [FS-534],-1.04 (inactive),-1.1 (inactive),-1.02 (inactive)
CAEINRVAACAGNASASA [HC1611],0.443 (inactive),-0.785 (inactive),-0.701 (inactive)
CARYSAPPGDAGNASASA [HC1543],-1 (inactive),0.134 (inactive),-1.47 (inactive)
CASKFGYGAKAGNASASA [HC1420],0.531 (inactive),0.331 (inactive),-1.23 (inactive)
CALAPGAKQNAGNASASA [HC362],0.735 (inactive),-0.827 (inactive),0.525 (inactive)
CAVVCCSMSQAGNASASA [HC2102],-0.199 (inactive),0.851 (inactive),0.49 (inactive)
CATKLITWGAAGNASASA [HC651],0.877 (inactive),-0.214 (inactive),-0.337 (inactive)
CALYGNEGCGAGNASASA [HC203],-0.0812 (inactive),1.22,0.228 (inactive)
CARRRRHAGEAGNASASA [FS-2404],6.46 (active),4.9 (active),5.66 (active)
CARRRRHPDEAGNASASA [FS-1785],5.6 (active),5.56 (active),4.6 (active)
CARRHVGPGEAGNASASA [HC1112],-0.341 (inactive),-0.961 (inactive),-0.867 (inactive)
CARRRRHPDDAGNASASA [FS-3063],3.1,4.81 (active),3.91 (active)
CATDNLKCPCAGNASASA [HC1214],0.631 (inactive),-2.12 (inactive),-1.25 (inactive)
CATEEAIYQCAGNASASA [HC1488],0.306 (inactive),-0.635 (inactive),1.07
CAQTLLFNILAGNASASA [HC1063],0.309 (inactive),-0.599 (inactive),0.404 (inactive)
CATTSCSGSWAGNASASA [HC1877],-0.56 (inactive),-0.299 (inactive),-0.313 (inactive)
CAEGPCHRPSAGNASASA [HC2336],0.811 (inactive),0.167 (inactive),0.259 (inactive)
CARPFRSFVPAGNASASA [FS-2499],0.343 (inactive),1.12,0.335 (inactive)
CARPFRYKRKAGNASASA [FS-1402],7.84 (active),8.54 (active),7.38 (active)
CARPYRCKIKAGNASASA [FS-3032],-0.856 (inactive),-0.224 (inactive),1.6
CAIITRYKRKAGNASASA [FS-338],6.56 (active),6.04 (active),6.05 (active)
CANSSPPVVPAGNASASA [HC767],-0.356 (inactive),1.59,-0.293 (inactive)
